Laboratory results published in PubChem BioAssay (NCI).
This is part of a sample that, as a whole, favours compounds with a hit. Of some 83,000 tested, about 20% had one in any assay.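 48-hour exposure, single concentration, 96-well plates; percent growth endpoint where 0 means no net growth. Active: below 10.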 A number with no mark means an inactive call. Calls of active or inactive are those of the source.

Tests used:
Test in all cases: NCI-60 one-dose screen, 48 h (100 = growth as untreated, 0 = no growth, -100 = all killed)
Settings in all cases: 10 µM unless noted
SK-MEL-2 melanoma = test system: SK-MEL-2 melanoma
EKVX NSCLC = test system: EKVX NSCLC
SN12C renal = test system: SN12C renal
UO-31 renal = test system: UO-31 renal
TK-10 renal = test system: TK-10 renal
ACHN renal = test system: ACHN renal
CAKI-1 renal = test system: CAKI-1 renal
A498 renal = test system: A498 renal
CCRF-CEM leukemia = test system: CCRF-CEM leukemia
MOLT-4 leukemia = test system: MOLT-4 leukemia
SR leukemia = test system: SR leukemia
RPMI-8226 leukemia = test system: RPMI-8226 leukemia
OVCAR-8 ovarian = test system: OVCAR-8 ovarian
OVCAR-5 ovarian = test system: OVCAR-5 ovarian
OVCAR-4 ovarian = test system: OVCAR-4 ovarian
SK-OV-3 ovarian = test system: SK-OV-3 ovarian
IGROV1 ovarian = test system: IGROV1 ovarian
OVCAR-3 ovarian = test system: OVCAR-3 ovarian
HS 578T breast = test system: HS 578T breast
NCI/ADR-RES ovarian = test system: NCI/ADR-RES ovarian

Compound | growth (SK-MEL-2 melanoma) | growth (EKVX NSCLC) | growth (SN12C renal) | growth (UO-31 renal) | growth (TK-10 renal) | growth (ACHN renal) | growth (CAKI-1 renal) | growth (A498 renal) | growth (CCRF-CEM leukemia) | growth (MOLT-4 leukemia) | growth (SR leukemia) | growth (RPMI-8226 leukemia) | growth (OVCAR-8 ovarian) | growth (OVCAR-5 ovarian) | growth (OVCAR-4 ovarian) | growth (SK-OV-3 ovarian) | growth (IGROV1 ovarian) | growth (OVCAR-3 ovarian) | growth (HS 578T breast) | growth (NCI/ADR-RES ovarian)
Cc1ccccc1C(c1ccccc1)c1ccccc1C | 101% | 96.3% | 96.8% | 79.2% | 100% | 94.2% | 87.6% | 83.6% | 83.3% | 93.5% | 104% | 89.5% | 89.8% | 85% | 108% | 75.1% | 92.2% | 104% | 106% | 104%
FC(F)(F)Oc1cccc(-c2cc(NCCCCCCNc3cc(-c4cccc(OC(F)(F)F)c4)nc4ccc(N5CCCC5)cc34)c3cc(N4CCCC4)ccc3n2)c1 | 2.93% (active) | -54.4% (active) | -81.4% (active) | 35% | -89.7% (active) | -15.6% (active) | 5.91% (active) | 21.8% | -32.1% (active) | -35.6% (active) | -40.7% (active) | -34.3% (active) | -50.2% (active) | -29.4% (active) | -72.7% (active) | 89.8% | -64% (active) | -95.9% (active) | -4.44% (active) | 21.6%
O=C(CN1CCOCC1)Nc1ccc2ncnc(Nc3ccc(Oc4cccc(C(F)(F)F)c4)c(Cl)c3)c2c1 | 75.9% | 22% | 38.4% | 22.5% | 38.4% | 19% | 33.8% | 10.1% | 58.4% | 37.5% | 61.5% | 51.5% | 49.8% | 64.3% | 55% | 16% | 9.01% (active) | 33.8% | 70.8% | 42.3%
COc1cc2nc(Cc3ccc(C)cc3)[nH]c(=O)c2cc1OC | 123% | 109% | 99.6% | 97.5% | 292% | 110% | 129% | 90.6% | 1.89% (active) | 95% | 100% | 88.2% | 104% | 102% | 108% | 113% | 109% | 109% | 100% | 102%
O=C1Nc2c(ccc(Cl)c2Cl)/C1=C/c1ccc(F)cc1 | 5.62% (active) | 60.2% | 98.3% | 71.9% | 109% | 85.9% | 38% | 92.5% | 93.5% | 76% | 73.9% | 96.5% | 97.9% | 84.4% | 73.8% | 89.7% | 42.8% | 83.5% | 73.8% | 94%
Cc1ccc2[nH]c(=O)cc(-n3nncc3COc3ccc(C=O)cc3)c2c1 | 101% | 103% | 106% | 62.9% | 109% | 98.9% | 87.8% | 117% | 97.9% | 108% | 102% | 102% | 107% | 101% | 104% | 107% | 106% | 102% | 96.7% | 109%
COc1cc(C2CC(c3cccc(Nc4ccncc4)c3)=NN2C(C)=O)cc(OC)c1OC (stereo not drawn) | 99.1% | 87.5% | 94% | 89.1% | 97.7% | 99.5% | 78.9% | 94.1% | 92.7% | 84.4% | 27.3% | 94.4% | 97% | 98.9% | 83.8% | 90.6% | 89.2% | 96.3% | 86% | 97.9%
Clc1ccc(C2CC(c3cccc(Nc4ccncc4)c3)=NN2c2cc(Cl)cc(Cl)c2)cc1 (stereo not drawn) | 107% | 74.3% | 76.3% | 71.2% | 94.8% | 77.2% | 55.3% | 85.6% | 11.3% | 7.7% (active) | 6.05% (active) | 43.4% | -7.8% (active) | 84.4% | 33.7% | 90.7% | 44.6% | 76.9% | 78% | 68.3%
CC(=O)c1c[nH]c2ccc(-c3ccnc(Nc4ccc(NC(=O)c5cccc(F)c5)c(CN5CCOCC5)c4)n3)cc12 | -15.6% (active) | -24.1% (active) | -4.7% (active) | 2.38% (active) | 1.22% (active) | -12.1% (active) | -1.58% (active) | -62.8% (active) | 2.24% (active) | 1.65% (active) | 4.05% (active) | -25.9% (active) | 8.7% (active) | -4.49% (active) | -18.9% (active) | 17.8% | 1.06% (active) | -8.81% (active) | -20.1% (active) | 1.76% (active)
COc1ccc(C(=O)/C=C/c2cn(Cc3ccc(Cl)cc3)c3ccccc23)cc1 | 74.6% | 89% | 69.4% | 53.7% | 27.4% | 62.1% | 2.08% (active) | -6.05% (active) | 41.1% | 39.8% | 20.1% | 70.7% | 71% |  | 76.3% | 57.4% | 23.7% | 57.6% | 60% | 38.4%
O=C(N/N=C/c1ccc(F)cc1)c1ccccc1Nc1cccc(C(F)(F)F)c1 | 114% | 102% | 102% | 94.1% | 130% | 102% | 112% | 70.8% | 6.32% (active) | 7.44% (active) | 24% | 93.1% | 89.5% |  | 84.4% | 94.6% | 103% | 81.3% | 112% | 107%
COC(=O)Nc1nc2ccc(C(=O)c3cccc(I)c3)cc2[nH]1 | 12.1% | 29.9% | 23.3% | 28.8% | 42.4% | 17.5% | 5.37% (active) | -15.3% (active) | 5.32% (active) | 19.1% | -3.68% (active) | 7.16% (active) | 6.51% (active) | 28.6% | 28.3% | 30.3% | 14.9% | -5.1% (active) | 13.6% | -0.725% (active)
Clc1nc(Cl)c2ncn(CCOCCn3cnc4c(Cl)nc(Cl)nc43)c2n1 | -76.8% (active) | -91.1% (active) | -83.6% (active) | -95.4% (active) | -86% (active) | -89.1% (active) | -94.6% (active) | -92.4% (active) | -45.2% (active) | -68.9% (active) | -75.9% (active) | -52.8% (active) | -83.2% (active) | -85% (active) | -86.1% (active) | -98.3% (active) | -95.6% (active) | -97.4% (active) | -42.5% (active) | -56% (active)
CN1CCN(c2ccc3nc(-c4cc(C(C)(C)C)c(O)c(C(C)(C)C)c4)[nH]c3c2)CC1 | 82.5% | 86.4% | 88.2% | 61.3% | 90.5% | 87.3% | 68.6% | 90.5% | 14.5% | 39.6% | -14.5% (active) | -24.2% (active) | 94.1% | 91.6% | 75.9% | 83.9% | 88% | 74.4% | 71.9% | 86.8%
CCN(CC)CCCCCCNc1cc(OC)cc2cccnc12 | 114% | 90.1% | 89.4% | 62.6% | 130% | 99.6% | 90.4% | 63.5% | -35.6% (active) | -57.3% (active) | -51.2% (active) | -8.8% (active) | 20.7% | 97.7% | 44.6% | 101% | 88.8% | -44.2% (active) | 92.5% | 82.9%
